This is a sample that favours compounds with a hit; in the whole collection about 3.2% have one here.
bovine MsrA act: bovine MsrA enzyme activators, primary screen, biochemical, absorbance, HTS; 360,000 tested, 0.3% active; purified bovine MsrA, absorbance read-out; Methionine sulfoxide reductase A (Bos taurus); activation, % at 10.6 µM; in the data active = activation above about 7.5%;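 note: 0% = vehicle and 100% = reference activator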
PG9 binder: binders of HIV-1 gp120 antibody PG9, primary screen, biochemical, TR-FRET | HIV-1 gp120 / PG9 antibody interaction | TR-FRET gp120-PG9 antibody binding | inhibition, % at 6.7 µM | 360,000 tested, 0.43% active | AID 624416, 2012; in the data active = inhibition above about 8.5%
HGIII-sPLA2 inh: human group III sPLA2 inhibitors, primary screen, biochemical, QFRET, BODIPY PC-A2 liposome substrate; AID 743126, 2013; 370,000 tested, 0.56% active; QFRET BODIPY PC-A2 liposome hydrolysis, fluorescence; inhibition, % at 12.2 µM;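 active = inhibition above mean plus 3 SD of compounds lying within the high and low control bounds, cut at about 19% in these data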;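 note: 0% = median of test compound wells and 100% = no enzyme DMSO wells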
Target sequence (Q9NZ20 whole entry, looked up): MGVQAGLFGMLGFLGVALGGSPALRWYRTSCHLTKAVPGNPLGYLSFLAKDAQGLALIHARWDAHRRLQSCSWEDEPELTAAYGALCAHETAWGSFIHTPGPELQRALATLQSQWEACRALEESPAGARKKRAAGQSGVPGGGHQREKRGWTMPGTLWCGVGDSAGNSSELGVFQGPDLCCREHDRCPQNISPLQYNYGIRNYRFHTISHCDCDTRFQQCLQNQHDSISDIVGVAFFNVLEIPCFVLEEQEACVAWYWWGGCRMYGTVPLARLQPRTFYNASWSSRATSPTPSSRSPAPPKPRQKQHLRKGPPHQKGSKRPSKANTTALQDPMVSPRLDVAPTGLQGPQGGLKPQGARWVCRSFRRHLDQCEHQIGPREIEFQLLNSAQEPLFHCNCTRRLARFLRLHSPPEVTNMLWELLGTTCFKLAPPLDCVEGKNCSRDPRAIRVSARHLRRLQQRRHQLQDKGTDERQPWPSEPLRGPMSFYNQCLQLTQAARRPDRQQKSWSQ
rCAG binder: binders of r(CAG) RNA repeats, primary screen, biochemical, fluorescence | r(CAG) RNA repeat, TO-PRO-1 dye displacement fluorescence | inhibition, % at 3 µM | 370,000 tested, 1.3% active | AID 651821, 2012;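 active = inhibition above the plate cutoff, the mean of all test compounds on that plate plus 3 SD, cut at about 35% in these data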;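 note: 0% = DMSO alone and 100% = 100 µM mitoxantrone as full dye displacement; higher means more dye released from RNA so lower well fluorescence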
MsrA inh: bovine MsrA enzyme inhibitors, primary screen, biochemical, absorbance, HTS. Methionine sulfoxide reductase A (Bos taurus). purified bovine MsrA, absorbance read-out. inhibition, % at 15.5 µM. 360,000 tested, 0.75% active. AID 651718, 2012; in the data active = inhibition above about 4.5%;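 note: 0% = vehicle wells with enzyme and 100% = reference inhibitor wells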
rCAG bind conf: small molecules binding CAG repeat RNA – biochemical, fluorescence, confirmation. shares compounds with rCAG binder. r(CAG) RNA repeat, TO-PRO-1 dye displacement fluorescence. inhibition, % at 3 µM. 4,300 tested, 70% active. AID 652065, 2013;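 active = inhibition above a per-plate cutoff, the mean inhibition of sample wells plus 3 SD, cut at about 35% in these data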;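 note: loss of TO-PRO-1 fluorescence as compound displaces dye from 1x1 AA loop RNA; 0% = DMSO only wells and 100% = 100 µM mitoxantrone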
DNA CAG counter: displacement of TO-PRO-1 from CAG DNA duplex, counter-screen for rCAG RNA repeat binder project, biochemical, fluorescence, TO-PRO-1 dye, d(CAG) DNA oligo; shares compounds with rCAG binder; AID 652068, 2013; 4,300 tested, 94% active; d(CAG) DNA oligo TO-PRO-1 dye displacement; inhibition, % at 3 µM;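 active = inhibition above its plate's cutoff, the mean test-well inhibition plus 3 SD, cut at about 4.8% in these data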;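 note: 0% = DNA dye mix with DMSO and 100% = 100 µM mitoxantrone; hits displace the dye from DNA and so lower well fluorescence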
* marks the source's active call; other numbers are inactive results; x = no result shown.

SMILES	bovine MsrA act	PG9 binder	HGIII-sPLA2 inh	rCAG binder	MsrA inh	rCAG bind conf	DNA CAG counter
O=C(O)c1cc(-c2ccc(/C=N/Nc3ccc(Cl)cc3)o2)ccc1Cl	-15.8	-0.8	-8.1	67.1*	2.1	67.5*	28.2*
CC(C)(C)c1cc(C(=O)N/N=C/c2ccc(-c3ccccc3[N+](=O)[O-])o2)n[nH]1	-1.3	-3.5	-17.8	4.3	1.1	x	x
Cc1cccc(C(=O)Nc2oc(-c3ccccc3)cc2C#N)c1	-2.2	-2.0	-17.1	11.0	-0.1	x	x
COc1cc(CNc2nccn3ccnc23)cc(OC)c1	2.3	-0.8	-2.0	1.6	-1.1	x	x
O=C(Nc1ccc([N+](=O)[O-])cc1)Nc1nc(-c2ccc(Cl)s2)cs1	-3.6	-3.6	-5.7	51.5*	0.8	68.5*	48.0*
S=c1[nH]nc(COc2ccccc2)n1/N=C/c1ccccc1Br	2.5	0.6	-6.3	38.4*	-0.4	38.2*	8.4*
COc1ccc(CN(C)C(C#Cc2ccccc2)Cc2ccccc2)c(OC)c1 (stereo not given)	x	x	1.6	1.4	x	x	x
CCc1oc2ccccc2c1C(=O)c1cc(Br)c(O)c(Br)c1	-4.1	-0.2	-6.2	57.3*	2.2	62.7*	16.9*
N#C/C(=N\Nc1cccc(Cl)c1)C(=O)c1ccccc1	-13.0	-1.9	-75.6	72.5*	0.8	43.5*	11.0*
NC(COCc1ccccc1)c1csc(NC(=O)Nc2cccc(Cl)c2)n1 (stereo not given)	0.5	-1.4	6.8	47.9*	-1.0	24.0	5.5*
CCCCOc1ccc(C(=O)N/C(=C/C=C/c2ccccc2)C(=O)NCCO)cc1	-10.2	0.3	-33.9	0.6	4.2	x	x
O=C(O)c1cccc(N/N=C(\N=Nc2ccccc2)c2ccccc2)c1	-8.4	-2.5	4.7	37.6*	0.6	53.0*	17.5*
O=C(O)c1ccc(/C=N\Nc2ccc(S(=O)(=O)N3CCOCC3)cc2[N+](=O)[O-])cc1	-3.5	-0.8	13.6	1.0	-0.1	x	x
COc1ccc(OC)c(C(=O)c2c(C)oc3cc([N+](=O)[O-])c(O)c([N+](=O)[O-])c23)c1	-3.8	-0.8	-15.1	35.0*	2.7	20.8	4.2
O=C(CN1C(=O)N/C(=C\c2ccccc2OCc2ccc(C(=O)O)cc2)C1=O)Nc1ccc(F)cc1	-8.3	-3.2	-43.6	59.0*	4.7*	43.0*	12.9*
C=CCn1c(COc2ccc(C)cc2)nnc1SCC(=O)Nc1ccc(Oc2ccccc2)cc1	x	x	-11.8	6.0	x	x	x
CCn1c(C(C#N)/C(=N\S(=O)(=O)c2cccs2)c2ccccc2)nc2ccccc21 (stereo not given)	-8.8	-0.9	-16.3	37.0*	2.3	31.6	7.8*
O=C1NC(=Nc2cccc(O)c2)S/C1=C\c1cccc([N+](=O)[O-])c1	-4.4	-1.4	-21.5	47.5*	4.0	33.3	10.9*
O=C(Nc1cccc(Oc2ccc(C(=O)O)c(C(=O)O)c2)c1)c1ccc(-c2ccccc2)cc1	-11.6	1.0	-15.8	57.8*	-1.0	53.0*	19.5*
CCOC(=O)c1ccc(-c2ccc3ncnc(NCc4csc(C)n4)c3c2)o1	-6.0	2.4	1.5	4.2	1.4	x	x
CCCCNC(=O)/C=C1\Sc2ccccc2NC1=O	-4.7	-1.1	-3.6	0.2	0.8	x	x
O=C(CSc1nnc(-c2ccc(Cl)cc2)n1Cc1ccco1)Nc1ccc(S(=O)(=O)Nc2nccs2)cc1	x	x	-10.3	76.9*	x	68.6*	32.0*
COc1ccc(C(=O)Nc2ccc(S(=O)(=O)Nc3onc(C)c3C)cc2)c(OC)c1	-8.9	0.0	-19.3	40.7*	0.7	20.3	4.0

Screening results (PubChem)
